Assay [1] can be described thus: Nuclear factor erythroid 2-related factor 2/antioxidant responsive element (Nrf2/ARE) small molecule agonists: qHTS cell viability counter screen in human keratinocytes (AID 1919968; active means well fitted curve in the direction sought with a large enough effect in the repeat runs; an effect the other way counts as inactive or inconclusive; further: nearly all actives have a fitted effect of over 55% in size). The gist of the method:
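After a 5 h attachment period, ARE-reporter keratinocytes were dosed with compounds in DMSO and then cultured 23 h at 37 C. Cell viability came from CellTiter-Fluor signal read after a further 1 h.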
On the technique in general: In qHTS, concentration-response curves come from the screen itself.

Assay [2] is described as follows: Nuclear factor erythroid 2-related factor 2/antioxidant responsive element (Nrf2/ARE) small molecule agonists: luciferase reporter gene qHTS assay in human keratinocytes (AID 1919969). Further: nearly all actives have a fitted effect of over 35% in size. Further: potency means the concentration at half of the fitted maximal effect. On the technique in general: A reporter such as luciferase makes a cellular process visible.
Assay [3] addresses Gonadotropin-releasing hormone receptor (Homo sapiens) (UniProt P30968). Description: Human gonadotropin-releasing hormone receptor (GnRHR) small molecule agonists, calcium flux assay in GnRHR-HEK293 cells (AID 1920063). Further: nearly all actives have a fitted effect of over 35% in size. The procedure, abridged:
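We seeded human GnRHR-expressing HEK293 cells for 18 hours, loaded them with calcium dye for an hour at 37 C, added test compounds, and recorded fluorescence intensity kinetically for three minutes.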
A general note: Calcium flux is commonly read through the fluorescence of an indicator in the cells.

The target of assay [4] is KiSS-1 receptor (Homo sapiens) (UniProt Q969F8). Kind of assay: Human kisspeptin (KISS1R) small molecule agonists, calcium flux assay in KISS1R-HEK293 cells (AID 1920064; active means well fitted curve in the direction sought with a large enough effect in the repeat runs; an effect the other way counts as inactive or inconclusive). The gist of the method: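 Kinetic calcium assay, 1 s sampling over 3 min at Ex/Em 480/540, in HEK293 cells engineered with human KISS1R; compounds delivered in DMSO after 1 h dye loading.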
Sequence of KiSS-1 receptor (Homo sapiens) (Q969F8 whole entry, looked up): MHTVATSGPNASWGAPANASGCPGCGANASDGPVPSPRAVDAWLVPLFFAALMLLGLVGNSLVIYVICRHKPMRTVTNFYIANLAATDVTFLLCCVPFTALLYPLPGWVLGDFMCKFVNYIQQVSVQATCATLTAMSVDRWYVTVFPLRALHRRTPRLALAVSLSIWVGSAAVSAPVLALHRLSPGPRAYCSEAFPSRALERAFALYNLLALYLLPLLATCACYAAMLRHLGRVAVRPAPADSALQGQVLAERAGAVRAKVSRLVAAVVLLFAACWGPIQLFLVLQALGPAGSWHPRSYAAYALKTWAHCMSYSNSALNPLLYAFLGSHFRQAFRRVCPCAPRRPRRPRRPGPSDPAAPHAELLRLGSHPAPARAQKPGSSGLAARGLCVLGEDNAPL
The nature of assay [5]: G protein-coupled receptor (GPCR) small molecule agonists, calcium flux assay: HEK293 wild type cell line counter screen (AID 1920065). The procedure, abridged: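 Calcium-sensitive dye, loaded 1 h at 37 C into cells cultured 18 h, reports compound-evoked calcium release as fluorescence (Ex/Em 480/540), measured over 3 min. Agonist mode; 15-point titrations, triplicate.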

Assay [6] can be described thus: p53 small molecule agonists, cell-based qHTS assay with human liver microsomes (AID 1963577).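 Further: p53 response element beta-lactamase reporter cells with liver microsomes plus NADPH.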 The procedure, abridged:
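p53RE-bla cells; 5 h settle, 37 C/5% CO2; cpd + HLM 0.5 mg/mL + NADPH 0.5 mg/mL (final); 16 h 37 C; LiveBLAzer 2 h RT dark; fluorescence readout.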

Assay [7] in a line: p53 small molecule agonists, cell-based qHTS assay with rat liver microsomes (AID 1963578). The gist of the method:
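Rat liver microsome activation: microsomes 0.5 mg/mL, NADPH 0.5 mg/mL final; p53RE-bla cells, 16 h 37 C; LiveBLAzer readout, 2 h RT dark.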

Assay [8] can be described thus: p53 small molecule agonists, cell-based qHTS assay with human liver microsomes: qHTS cell viability counter screen (AID 1963579). Further: nearly all actives have a fitted effect of over 45% in size. The gist of the method:
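Luminescent CellTiter-Glo read-out, 30 min at room temperature, gauged cytotoxicity in p53RE-bla cells exposed 16 h at 37 C to DMSO-dissolved compounds with metabolic activation by human liver microsomes and NADPH, each 0.5 mg/mL final.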

The nature of assay [9]: p53 small molecule agonists, cell-based qHTS assay with rat liver microsomes: qHTS cell viability counter screen (AID 1963580). Further: nearly all actives have a fitted effect of over 45% in size. The gist of the method:
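p53RE-bla HCT-116 cells (4,000/well) rested 5 h at 37 C, then given Tox21 compounds in DMSO with rat liver microsomes (0.5 mg/mL final) plus NADPH (0.5 mg/mL final) for 16 h at 37 C. Viability read by CellTiter-Glo luminescence after 30 min at room temperature.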

Assay [10] in a line: p53 small molecule agonists, cell-based qHTS assay: qHTS cell viability counter screen (AID 1963581). Further: nearly all actives have a fitted effect of over 45% in size. The gist of the method:
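Following 5 h attachment, HCT-116 p53RE-bla cells took up compound for 16 h at 37 C; the reporter was read with B/G FRET substrate (2 h RT), and viability then via CellTiter-Glo ATP luminescence.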

The nature of assay [11]: p53 small molecule agonists, cell-based qHTS assay (AID 1963582; active means well fitted activation curve with a large enough effect in the signal ratio in the repeat runs, not every such curve was filed as active; the % refers to the signal ratio). The gist of the method: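 In this cell-based concentration-response screen, a p53 response element drives beta-lactamase; cells received DMSO-borne compounds after 5 h culture and were incubated a further 16 h before FRET substrate development.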
Assay [12] concerns the target 5-hydroxytryptamine receptor 2A (Homo sapiens) (UniProt P28223). Description: 5-hydroxytryptamine receptor 2A (HTR2A) small molecule antagonists, cell-based qHTS assay (AID 1963586). Further: nearly all actives have a fitted effect of over 45% in size. The procedure, abridged:
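Antagonist-mode intracellular calcium assay: DOI (4 nM) added after 5 min compound pre-incubation at room temperature to dye-loaded HTR2A-CHO cells. Fluorescence followed for 3 min, sampled every second.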

Assay [13] shares this target. Kind of assay: 5-hydroxytryptamine receptor 2A (HTR2A) small molecule agonists, cell-based qHTS assay (AID 1963587). Further: nearly all actives have a fitted effect of over 30% in size. The gist of the method: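 HTR2A-CHO cells, plated 18 h at 37 C/5% CO2, dye-loaded 1 h at 37 C; compounds in DMSO added by pin tool (agonist mode). Intracellular calcium flux read as kinetic fluorescence on FDSS over 2 min at 1 s intervals.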
For assay [14], the target named is Muscarinic acetylcholine receptor M1 (Homo sapiens) (UniProt P11229). Kind of assay: Cholinergic receptor muscarinic 1 (CHRM1) small molecule antagonists, cell-based qHTS assay (AID 1963588). Further: nearly all actives have a fitted effect of over 40% in size. The gist of the method:
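CHRM1-CHO calcium-flux assay, antagonist mode. Cells were seeded 18 h, dye-loaded 1 h at 37 C and given compound for 5 min at RT, then acetylcholine was added at 50nM. FDSS fluorescence was read 3 min; 15 concentrations, three runs.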

Assay [15] is described as follows: cAMP Responsive Elements (CRE) small molecule agonists, cell-based qHTS assay (AID 1963590). The gist of the method: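 A CRE-responsive beta-lactamase reporter in HEK 293T cells was used. Treatment ran 3 h at 37 C; detection used LiveBLAzer B/G FRET substrate for 2 h at room temperature.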
Assay [16] in a line: cAMP Responsive Elements (CRE) small molecule antagonists, cell-based qHTS assay (AID 1963591; active means well fitted inhibition curve with a large enough effect in the signal ratio in the repeat runs, not every such curve was filed as active; the % refers to the signal ratio). The procedure, abridged:
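HEK293T cells carrying a CRE-driven beta-lactamase reporter receive compound and NKH477 (0.25 uM final) for 3 h. Fluorescence from LiveBLAzer B/G FRET substrate is read after 2 h at room temperature.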

The target of assay [17] is D(2) dopamine receptor (Homo sapiens) (UniProt P14416). Kind of assay: Dopamine D2 receptor (DRD2) small molecule antagonists, cell-based qHTS assay (AID 1963595; active means well fitted inhibition curve with a large enough effect in the signal ratio in the repeat runs, with a control signal flat; the % refers to the signal ratio). The gist of the method:
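Cells were plated and grown for 24 h at 37 °C. Ro20-1724 (0.1 mM final) went in first, then compound for 10 min. NKH477 (200 nM) with quinpirole (12 nM) followed for 30 min at RT, then HTRF detection reagents for 1 h.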

For assay [18], the target named is Muscarinic acetylcholine receptor M1 (Homo sapiens) (UniProt P11229). Kind of assay: Cholinergic receptor muscarinic 1 (CHRM1) small molecule agonists, cell-based qHTS assay (AID 1963589). Further: nearly all actives have a fitted effect of over 35% in size. The procedure, abridged: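 Measures agonist-induced intracellular calcium rise. Stable human CHRM1 CHO line, 1 h dye load at 37 C, compounds from DMSO, kinetic fluorescence read.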
Sequence of Muscarinic acetylcholine receptor M1 (Homo sapiens) (P11229 whole entry, looked up): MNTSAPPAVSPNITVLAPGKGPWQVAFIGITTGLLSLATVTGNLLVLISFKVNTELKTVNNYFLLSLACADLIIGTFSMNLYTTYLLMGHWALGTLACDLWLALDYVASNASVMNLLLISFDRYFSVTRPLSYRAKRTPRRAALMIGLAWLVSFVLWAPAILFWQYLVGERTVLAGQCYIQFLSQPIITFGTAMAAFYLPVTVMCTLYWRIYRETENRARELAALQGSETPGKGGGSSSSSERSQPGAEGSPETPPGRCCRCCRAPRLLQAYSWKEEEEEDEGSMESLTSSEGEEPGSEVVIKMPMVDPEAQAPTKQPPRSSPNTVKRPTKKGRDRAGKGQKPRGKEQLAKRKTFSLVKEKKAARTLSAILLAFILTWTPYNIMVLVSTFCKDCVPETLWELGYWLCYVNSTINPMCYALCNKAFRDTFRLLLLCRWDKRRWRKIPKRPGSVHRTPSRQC

Assay [19] has as its target D(2) dopamine receptor (Homo sapiens) (UniProt P14416). Description: Dopamine D2 receptor (DRD2) small molecule agonists, cell-based qHTS assay (AID 1963594). Further: nearly all actives have a fitted effect of over 35% in size. The procedure, abridged: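 HEK293 cells stably expressing DRD2 were cultured 24 h at 37 C, then given Ro20-1724 (0.1 mM final) and compounds for 10 min at room temperature. NKH477 (200nM) was then added for 30 min. cAMP was read by HTRF.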

The target in assay [20] is Beta-2 adrenergic receptor (Homo sapiens) (UniProt P07550). Kind of assay: Adrenergic beta2 receptor (ADRB2) small molecule antagonists, cell-based qHTS assay (AID 1963592). Further: series mostly up to about 92 µM; nearly all actives have a fitted effect of over 50% in size. The gist of the method:
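Cells (CHO, stable ADRB2 overexpression) incubated 18-20hr at 37C; compounds added from DMSO; agonist mix (1nM isoproterenol, 100uM IBMX, 25uM Ro-20-1724) added; 0.5hr RT; d2-cAMP and anti-cAMP-cryptate added; 1hr RT; 665/615 nm read.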

Drawing on PubChem BioAssay (Tox21), this text covers Potency and outcome for seven compounds.

The structures appear in SMILES notation. Values without a mark were called inactive. Inconclusive results are not listed. Calls of active or inactive are those of the source. Unless noted, the call rests on the fitted dose curve.

Sequence of 5-hydroxytryptamine receptor 2A (Homo sapiens) (P28223 whole entry, looked up): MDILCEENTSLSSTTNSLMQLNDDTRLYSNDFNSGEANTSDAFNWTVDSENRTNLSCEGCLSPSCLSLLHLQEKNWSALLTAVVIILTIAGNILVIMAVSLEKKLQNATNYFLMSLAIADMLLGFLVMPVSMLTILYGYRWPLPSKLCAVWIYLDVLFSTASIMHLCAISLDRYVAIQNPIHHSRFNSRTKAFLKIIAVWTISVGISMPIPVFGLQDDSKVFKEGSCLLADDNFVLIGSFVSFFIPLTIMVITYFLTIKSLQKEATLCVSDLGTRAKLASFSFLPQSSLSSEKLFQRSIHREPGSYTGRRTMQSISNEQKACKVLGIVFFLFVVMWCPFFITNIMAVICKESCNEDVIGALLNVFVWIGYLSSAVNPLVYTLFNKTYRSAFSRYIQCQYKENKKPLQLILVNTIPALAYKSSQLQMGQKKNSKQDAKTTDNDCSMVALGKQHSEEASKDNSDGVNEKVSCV
Sequence of Beta-2 adrenergic receptor (Homo sapiens) (P07550 whole entry, looked up): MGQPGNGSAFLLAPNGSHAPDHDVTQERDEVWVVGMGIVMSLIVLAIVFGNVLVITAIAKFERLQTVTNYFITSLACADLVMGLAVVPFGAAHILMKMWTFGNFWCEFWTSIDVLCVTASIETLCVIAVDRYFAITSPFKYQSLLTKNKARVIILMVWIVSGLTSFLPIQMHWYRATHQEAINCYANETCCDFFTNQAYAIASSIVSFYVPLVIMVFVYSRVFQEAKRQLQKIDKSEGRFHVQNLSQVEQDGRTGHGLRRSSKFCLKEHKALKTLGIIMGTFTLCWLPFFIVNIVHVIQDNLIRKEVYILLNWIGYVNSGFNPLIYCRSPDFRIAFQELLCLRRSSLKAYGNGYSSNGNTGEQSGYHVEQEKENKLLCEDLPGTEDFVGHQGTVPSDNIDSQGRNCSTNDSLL
Sequence of Gonadotropin-releasing hormone receptor (Homo sapiens) (P30968 whole entry, looked up): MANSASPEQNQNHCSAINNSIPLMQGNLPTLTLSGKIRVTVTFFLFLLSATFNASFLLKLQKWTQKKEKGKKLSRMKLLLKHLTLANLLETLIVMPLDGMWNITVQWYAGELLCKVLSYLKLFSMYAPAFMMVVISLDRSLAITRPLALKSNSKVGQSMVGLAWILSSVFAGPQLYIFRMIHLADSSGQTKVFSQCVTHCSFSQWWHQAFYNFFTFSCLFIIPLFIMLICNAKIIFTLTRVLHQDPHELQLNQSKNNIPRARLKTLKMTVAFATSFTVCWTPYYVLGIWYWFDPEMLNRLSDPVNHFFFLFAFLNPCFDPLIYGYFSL
Sequence of D(2) dopamine receptor (Homo sapiens) (P14416 whole entry, looked up): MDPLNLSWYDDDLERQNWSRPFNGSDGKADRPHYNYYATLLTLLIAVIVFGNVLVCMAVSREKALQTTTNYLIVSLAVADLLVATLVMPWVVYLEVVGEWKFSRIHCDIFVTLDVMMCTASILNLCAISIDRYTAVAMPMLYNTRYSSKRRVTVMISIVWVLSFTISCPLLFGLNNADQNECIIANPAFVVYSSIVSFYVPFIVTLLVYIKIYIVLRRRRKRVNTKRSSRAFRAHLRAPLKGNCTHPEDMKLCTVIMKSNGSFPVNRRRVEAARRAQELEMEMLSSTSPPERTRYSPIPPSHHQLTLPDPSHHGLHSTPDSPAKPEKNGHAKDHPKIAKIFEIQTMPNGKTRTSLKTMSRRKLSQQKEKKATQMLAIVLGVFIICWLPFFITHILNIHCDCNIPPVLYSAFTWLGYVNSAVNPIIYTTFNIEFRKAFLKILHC

In the case of `Cc1cc(CCCOc2c(C)cc(-c3noc(C(F)(F)F)n3)cc2C)on1`, the Potency result in assay [1], in assay [3], in assay [6], in assay [7], in assay [8] and in assay [9] was “inactive” each time. Moreover, the Potency result in [10], in assay [11], in assay [12], in [13], in [14] and in assay [15] was “inactive” throughout. Besides, the Potency entry in [16] and in assay [17] was “inactive” throughout. Moreover, in [2], the Potency is 11.9 µM (active). In addition, the outcome in assay [4] and in [5] was inactive.
`O=C(OCC(O)CO)c1ccccc1Nc1ccnc2c(C(F)(F)F)cccc12` (stereo not given): the Potency entry in assay [1], in assay [2], in assay [3], in assay [6], in assay [7] and in [8] was “inactive” in each case. For the same compound, the Potency entry in assay [9], in assay [10], in assay [11], in assay [12], in assay [13] and in [14] was “inactive” in each case. For the same compound, the Potency entry in assay [18], in assay [19] and in [17] was “inactive” each time. In addition, the outcome in assay [4] and in assay [5] was inactive.
With `Cc1cc(=O)oc2cc(O)cc(O)c12`, the Potency entry in [1], in assay [2], in assay [3], in assay [6], in assay [7] and in [8] was “inactive” throughout. Besides, the Potency result in [9], in assay [10], in [11], in [12], in [13] and in [14] was “inactive” throughout. In addition, the Potency result in assay [18], in assay [20], in [19] and in assay [17] was “inactive” each time. Moreover, the result in [4] and in [5] was inactive.
With `Cc1c(C(C)C)c(=O)n(-c2ccccc2)n1C`, the Potency entry in assay [1], in assay [2], in [3], in assay [6], in [7] and in assay [8] was “inactive” in each case. The Potency result in [9], in assay [10], in [11], in [12], in assay [13] and in [14] was “inactive” in each case. Also, the Potency entry in [15], in assay [16], in assay [20], in [19] and in [17] was “inactive” throughout. The result in [4] and in assay [5] was inactive.
For the compound `COC(=O)c1ccc(OC)cc1`, the Potency result in assay [1], in assay [2], in assay [3], in assay [6], in assay [7] and in [8] was “inactive” each time. For the same compound, the Potency entry in [9], in assay [10], in assay [11], in [12], in assay [13] and in assay [14] was “inactive” each time. The Potency result in assay [15], in [16], in assay [20], in [19] and in assay [17] was “inactive” in each case. Moreover, the outcome in assay [4] and in assay [5] was inactive.
Consider `CNC(=O)c1ccccc1`, for which the Potency result in assay [1], in assay [2], in [3], in assay [6], in assay [7] and in assay [8] was “inactive” each time. Further, the Potency result in assay [9], in assay [10], in [11], in [12], in assay [13] and in assay [14] was “inactive” each time. Also, the Potency entry in [15], in assay [20], in assay [19] and in assay [17] was “inactive” throughout. The result in [4] and in assay [5] was inactive.
In the case of `CCC(CO)(CO)[N+](=O)[O-]`, the Potency result in assay [1], in assay [2], in assay [3], in assay [6], in assay [7] and in assay [8] was “inactive” in each case. For the same compound, the Potency entry in assay [9], in [10], in assay [11], in assay [12], in [13] and in assay [14] was “inactive” each time. The Potency entry in [15], in [16] and in [20] was “inactive” in each case. In addition, the result in assay [4] and in [5] was inactive.
